ClpP mod – qHTS Assay for Activators of ClpP; ATP-dependent Clp protease proteolytic subunit (Bacillus subtilis (strain 168)), P80244; purified B. subtilis ClpP, FRET peptide cleavage, 20 min; Potency, µM (series often up to 57.5 µM), for the others: at the highest dose activity change, negative = active; 340,000 tested, 1.9% active; AID 651965, 2013; active means well fitted falling curve with a large enough effect; inconclusive means small, poorly fitted or top-dose-only effect; inactive means no such curve, though single readings can be large or run the other way; further: potency means the concentration at half of the fitted maximal effect; the source files actives as falling curves though it sought activators and does not explain the sign; nearly all actives have a fitted effect of over 65% in size
Target sequence (P80244 whole entry, looked up): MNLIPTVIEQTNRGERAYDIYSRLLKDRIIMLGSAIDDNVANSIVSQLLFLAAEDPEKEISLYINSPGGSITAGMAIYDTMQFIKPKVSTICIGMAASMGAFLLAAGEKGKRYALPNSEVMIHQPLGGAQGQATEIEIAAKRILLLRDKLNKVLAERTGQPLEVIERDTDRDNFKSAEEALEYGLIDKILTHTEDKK
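FRET quenching reversal measured ClpP activation: 10 microg/mL B. subtilis ClpP at pH 8 with the FRET-FV decapeptide, read at 430 nm after 320 nm excitation. The 20-min minus 0-min signal was scaled between DMSO/no-enzyme wells and ADEP (5.8 microM final).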
DRD3 agonist – activates the human D3 dopamine receptor; P35462; D3R DiscoveRx beta-arrestin cells, luminescence, 90 min; max activation, %; 410,000 tested, 0.58% active; AID 652048; in the data active means max activation above about 30%; further: 0% is about no effect
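Cells at 1500/well, incubated overnight, then treated with pinned compounds (dopamine as control) for 90 min at 37 degrees C. DiscoveRx reagent added for 30 - 60 minutes at room temperature; luminescence read.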
GLP1R ag – GLP-1 receptor (human) agonism | P43220 | HEK293 GLP-1R CRE-luciferase, luminescence, 4-6 h; cells express a hypersensitive GLP-1R form | Potency, µM (doses to about 45.6 µM), without a hit: at the highest dose activation, usual class: activators | 380,000 tested, 0.007% active | AID 624172; further: potency means the concentration at half of the fitted maximal effect; % of control where 0% means no effect
Target sequence (P43220 whole entry, looked up): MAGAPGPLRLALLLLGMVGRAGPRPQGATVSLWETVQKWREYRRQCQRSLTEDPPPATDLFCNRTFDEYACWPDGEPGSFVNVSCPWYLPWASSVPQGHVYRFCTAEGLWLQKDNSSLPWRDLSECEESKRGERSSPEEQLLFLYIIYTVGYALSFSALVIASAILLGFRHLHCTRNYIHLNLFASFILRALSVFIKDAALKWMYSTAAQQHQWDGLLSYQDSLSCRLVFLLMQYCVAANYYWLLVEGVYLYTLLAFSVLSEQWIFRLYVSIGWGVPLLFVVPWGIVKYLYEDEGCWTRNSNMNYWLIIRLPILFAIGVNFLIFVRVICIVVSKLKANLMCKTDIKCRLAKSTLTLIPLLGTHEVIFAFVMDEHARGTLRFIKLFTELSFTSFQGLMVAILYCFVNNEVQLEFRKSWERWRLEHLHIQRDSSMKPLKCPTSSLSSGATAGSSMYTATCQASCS
GLP1R cytotox – cytotoxicity counter-screen for GLP-1 receptor inverse agonists; AID 624418; HEK293 cAMP-luciferase reporter cells, luminescence, 24 h; Potency, µM (titrated, usually from 38.3 µM), without a hit: at the highest dose activity change, negative = inhibition, most hits filed as inhibitors; 410,000 tested, 0.13% active;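 further: loss of luciferase light is scored as toxicity; potency means the concentration at half of the fitted maximal effect; on the % scale 0 is the no-effect control and ±100 the full control effect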
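Here, cytotoxicity is scored as loss of luminescence. The MLSMR collection was tested on cells seeded in medium containing 10% Nu serum, with a 24 hr compound exposure preceded by 12 hours of culture.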
D3 antag – D3 dopamine receptor (human) antagonism | P35462 | D3R cells, DiscoveRx beta-arrestin luminescence, antagonist mode; hits give low values | max response, negative = inhibition, % | 360,000 tested, 2.5% active | AID 652054; in the data active means max response below about -50%; inconclusive means no clear call, values can overlap the other calls; further: on the % scale 0 is the no-effect control and ±100 the full control effect
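Cells plated overnight at 1500 cells/well, then exposed to library compounds with dopamine controls for 90 minutes at 37 degrees C. DiscoveRx reagent added for 30–60 minutes at room temperature; luminescence read, quantitative HTS format.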
GLP1R inv ag – GLP-1 receptor (human) inverse agonism. HEK293 GLP-1R CRE-luciferase, luminescence, 24 h; GLP-1R form is constitutively active. Potency, µM (top dose mostly 38.3 µM), for inactives: top-dose activity change, negative = inhibition, actives largely listed as inhibitors. 410,000 tested, 1.6% active. AID 624417; further: potency means the concentration at half of the fitted maximal effect; on the % scale 0 is the no-effect control and ±100 the full control effect; nearly all actives have a fitted effect of over 55% in size
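HEK293 cells stably co-expressing a cAMP-responsive luciferase reporter and constitutively active GLP-1R were seeded, incubated 12 h, then exposed to compounds for 24 h at 37 C. Luminescence was read 12 min after detection reagent; inverse agonists lower signal.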
An asterisk follows results filed as active; i = inactive; ? = inconclusive; . = no result given; [ ] = remark or other dose. Only some compounds are listed: those with a hit (about 5.7% of all), similar ones and a draw of the others. Unless noted, the call rests on the fitted dose curve; in most records, active means well fitted curve in the direction sought with a large enough effect; inconclusive means small, poorly fitted or top-dose-only effect, or another doubt; inactive means no such curve, though single readings can be large; an effect the other way counts as inactive or inconclusive.

SMILES	ClpP mod	DRD3 agonist	GLP1R ag	GLP1R cytotox	D3 antag	GLP1R inv ag
Cc1ccc(S(=O)(=O)N(CC(=O)N2CCC(C)CC2)Cc2ccccc2F)cc1	-2%	4	-1%	?	-11	?
Cc1ccc(S(=O)(=O)CCSC(=N)N)cc1	.	-7	-3%	?	-17	?
CCC(=O)c1cn(Cc2ccccc2C#N)c2ccccc12	0%	-5	6%	-15%	29	10µM*
COc1cccc(C(C)(O)c2nc(-c3cccc(F)c3)cs2)c1 (stereo unspecified)	-3%	-2	-3%	1%	8	?
O=C(c1cc(F)ccc1F)C1CCCN(Cc2cc(Cl)ccc2O)C1 (stereo unspecified)	-1%	-15	-1%	-6%	?	?
Cc1ccc(CN2C(=O)NC(=O)C3(Cc4c(nc5ccccn5c4=O)N4CCCCCC43)C2=O)cc1 (stereo unspecified)	-22%	54*	3%	-22%	13	-9%
COc1ccc(-c2nc3ccc(Br)cn3c2CC(=O)N2CCCC2)cc1OC	-9%	-8	15%	0%	-52*	8%
O=C(c1ccc(C(F)(F)F)cc1)C1CCCN(C2CCSCC2)C1 (stereo unspecified)	.	-18	10%	4%	-57*	?
Oc1cc(Cl)c(Cl)c(Cl)c1	-2%	61*	-1%	-11%	68	?
COc1ccc(-c2nc(CSCC(=O)N3CCN(c4ccc(F)cc4)CC3)c(C)o2)cc1	-6%	11	.	16%	.	?
CC(C(=O)c1c[nH]c2ccccc12)N1CCOCC1 (stereo unspecified)	-5%	5	-3%	10%	12	2%
CC1CCN(S(=O)(=O)c2ccc3nc(Nc4cccc(F)c4)ccc3c2)CC1	5%	3	.	?	.	?
CCOC(=O)c1sc(NC(=O)Nc2cccc(Cl)c2)cc1C	32µM*	7	-13%	?	-6	3.5µM*
CC(C)CCNC(=O)c1c(N)n(CC2CCCO2)c2nc3ccccc3nc12 (stereo unspecified)	?	3	-6%	i	12	?
COc1ccc(Cn2c(C(=O)O)c(CNCc3ccc(SC)cc3)c3ccc(OC)cc32)cc1	?	-38	.	?	.	?
COP(=O)(OC)C(Nc1ccccn1)c1ccccc1 (stereo unspecified)	-8%	1	-1%	2%	6	-2%
CN1[C@@H]2CC[C@H]1CC(OC1c3ccccc3CCc3ccccc31)C2 (stereo partly specified)	2%	-88	-1%	?	-91*	2µM*
O=c1oc2cccnc2n1CCS(=O)(=O)c1ccc(F)cc1	.	7	0%	?	-1	-20%
CC(C)c1ccc(NC(=O)C2CCN(S(=O)(=O)c3ccc(Br)s3)CC2)cc1	-1%	8	.	-6%	.	?
CC1=CC(=O)OC2CC3OC4C[C@@H](C)C5OC6CC7O[C@]8(C)C/C=C\C9OC%10CC%11OC(CC(C)CO)CC(O)[C@]%11(C)OC%10CC9OC8C[C@]7(C)O[C@]6(C)CCC5OC4C[C@]3(C)OC12 (stereo partly specified)	2%	46*	-6%	.	60	17%
Cc1ccc(Sc2ccc(/C=N/O)cc2[N+](=O)[O-])cc1	-2%	-13	-13%	?	-69*	?
Cc1cccc(-n2c(/C=C/c3cn(C)c4ccccc34)nc3ccccc3c2=O)c1	0%	7	.	4%	.	-24%
COC(=O)C1=C(C(=O)OC)C2OC1c1cc3ccccc3cc12	-2%	-16	2%	?	-58*	-80%
CC(C)N1CC=C(c2c[nH]c3ccccc23)CC1	-14%	-21	-18%	-18%	-58*	?
Fc1ccc(CCNCc2ccc(Cl)c(Cl)c2)cc1	-4%	-32	-9%	-1%	-72*	?
SMILES	ClpP mod	DRD3 agonist	GLP1R ag	GLP1R cytotox	D3 antag	GLP1R inv ag
CN(C)C(=S)SSC(=S)N(C)C	1%	6	-1%	?	-74*	?
CCCCn1c(O)c(C=NC2CC3CCC2(C)C3(C)C)c(=O)[nH]c1=O (stereo unspecified)	-1%	2	4%	-17%	8	5.6µM*
Cc1cccc(CN2CCN(c3ccc(Cl)cc3)CC2)c1	2%	3	-1%	3%	-95*	?
CC(Cc1ccccc1Sc1ccccc1O)N(C)C (stereo unspecified)	-8%	-19	-15%	6%	-26	7.9µM*
CCN1C[C@]2(COC)[C@H](O)C[C@H](OC)[C@@]34[C@@H]5C[C@@]6(O)[C@H](OC(=O)c7ccccc7)[C@@H]5[C@@](OC(C)=O)([C@@H]([C@H](OC)[C@H]23)[C@@H]14)[C@@H](O)[C@@H]6OC	.	-16	.	.	.	.
Cc1ccc(-c2cc(-c3ccc(C)cc3)[n+](C)o2)cc1	14µM*	-3	-20%	-38%	20	?
CN(C)c1ccc(NC2=C(Cl)C(=O)c3ccccc3C2=O)cc1	.	-21	-9%	?	-93*	?
O=C(COc1ccccc1)N1CCN(CC(O)COc2ccccc2)CC1 (stereo unspecified)	-1%	-13	-7%	-1%	-74*	5%
Cc1cccc(CN2CCN(Cc3ccc(Cl)cc3)CC2)c1	1%	-22	-1%	-2%	-64*	0%
Cn1c2ccccc2c2c(C(=O)N3CCC4(CC3)OCCO4)cn(C3CCCC3)c(=O)c21	?	4	2%	?	3	?
COc1ccc2[nH]c(C)c(CCNCc3cc(OC)c(OC)c(OC)c3)c2c1	-1%	3	-1%	-2%	3	?
[S]=[Sb][S][Sb]=[S]	.	.	-3%	.	.	.
O=C1C(I)=CC(=C(c2cc(I)c(O)c(I)c2)c2ccccc2C(=O)O)C=C1I	.	14	-1%	.	.	.
O=C(CCl)c1ccc(Cl)cc1Cl	.	-11	12%	.	.	.
Cc1cccc(-c2nnn3c2nc(NCCc2ccc(S(N)(=O)=O)cc2)c2ccccc23)c1	11µM*	10	5%	-11%	21	4%
CC1CCCC(C)N1/N=C/c1c[nH]c2ccc(Br)cc12 (stereo unspecified)	1%	-14	-36%	?	-76*	?
COc1cc(/C=C2\SC(=S)N(CCC(=O)N3CCCCC3)C2=O)cc(OC)c1OC	-1%	13	5%	?	3	10µM*
COc1ccc2c3c1O[C@H]1[C@H](O)CC[C@H]4[C@@H](C2)N(C)CC[C@@]341	.	5	.	.	.	.
COc1ccc(OC)c(CCNCc2c(C(=O)O)c(C)n(Cc3ccc(F)cc3Cl)c2C)c1	1%	0	.	-7%	.	-28%
Cc1ccccc1C(=O)Nc1ccc(C(=O)OCc2cc(=O)n3nc(C4CC4)sc3n2)cc1	-6%	8	.	-12%	.	?

High-throughput results deposited in PubChem by National Center for Advancing Translational Sciences (NCATS).
